# In the supplement of paper PMC6555819:
# Key:
# Test in all cases: PBM binding z-score (relative to random genomic background probes); higher = stronger binding; sequences stand for … in GC…GCGATTGACAGCGTAGAATGAAGG
# [1] = system: PPARg:RXRa DBDmut IVT, anti-RXR (DBD mutation: RXRa K156A/R161A, NR concentration 270 nM, RXRa partner concentration 90 nM)
# Summary of the method: (§1)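 For binding z-scores, the reference was random background probes on custom Agilent 4×180K protein-binding microarrays. These arrays were incubated 1 h with ligand-free nuclear receptor dimers in PBS pH 7.4, 2% milk, 0.02% Triton X-100, 1 mM DTT, 0.2 mg/mL BSA and 0.4 mg/ml salmon testes DNA. Fluorescence was scanned after antibody detection of each partner (one per run) and regression-normalized.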
# [2] = system: PPARg:RXRa IVT, anti-PPARg (NR concentration 270 nM, RXRa partner concentration 90 nM)
# Summary of the method: as §1
# [3] = system: PPARg DBDmut:RXRa IVT, anti-PPARg (DBD mutation: PPARg1 K132A/R137A, NR concentration 270 nM, RXRa partner concentration 90 nM)
# Summary of the method: as §1
# [4] = system: PPARg DBDmut IVT, anti-PPARg (DBD mutation: PPARg1 K132A/R137A, NR concentration 270 nM)
# Summary of the method: as §1
# [5] = system: PPARg homodimer (NR concentration 180 nM)
# Summary of the method: as §1
# [6] = system: PXR:RXRa (NR concentration 270 nM, RXRa partner concentration 90 nM)
# Summary of the method: as §1
# [7] = system: PXR homodimer (NR concentration 270 nM)
# Summary of the method: as §1
# [8] = system: RARa:RXR (NR concentration 270 nM, RXRa partner concentration 90 nM)
# Summary of the method: as §1
# [9] = system: RARa homodimer (NR concentration 270 nM)
# Summary of the method: as §1
# [10] = system: RARb:RXRa (NR concentration 270 nM, RXRa partner concentration 90 nM)
# Summary of the method: as §1
# [11] = system: RARb homodimer (NR concentration 270 nM)
# Summary of the method: as §1
# [12] = system: RARg:RXRa (NR concentration 270 nM, RXRa partner concentration 90 nM)
# Summary of the method: as §1
# [13] = system: RARg homodimer (NR concentration 270 nM)
# Summary of the method: as §1
# [14] = system: RXRa DBDmut IVT, anti-RXR (DBD mutation: RXRa K156A/R161A, NR concentration 90 nM)
# Summary of the method: as §1
# [15] = system: RXRa homodimer (NR concentration 180 nM)
# Summary of the method: as §1
# [16] = system: THRa:RXRa (NR concentration 90 nM, RXRa partner concentration 90 nM)
# Summary of the method: as §1
# [17] = system: THRa homodimer (NR concentration 90 nM)
# Summary of the method: as §1
# [18] = system: VDR homodimer (NR concentration 270 nM)
# Summary of the method: as §1
Sequence,PBM binding z-score [1],PBM binding z-score [2],PBM binding z-score [3],PBM binding z-score [4],PBM binding z-score [5],PBM binding z-score [6],PBM binding z-score [7],PBM binding z-score [8],PBM binding z-score [9],PBM binding z-score [10],PBM binding z-score [11],PBM binding z-score [12],PBM binding z-score [13],PBM binding z-score [14],PBM binding z-score [15],PBM binding z-score [16],PBM binding z-score [17],PBM binding z-score [18]
AGAATGAGGTTATACGTACATCAGGGAAGAAAGT,2.47,2.41,1.28,1.19,0.736,1.28,0.643,1.82,0.483,1.5,0.803,1.95,1.32,1.73,2.32,2.13,0.372,1.22
TAGACTAGGTCATTGGGCCAGTATAGTACGCATC,5.72,6.51,1.28,0.786,1.15,1.2,0.294,1.65,0.657,3.45,2.75,3.47,4.19,0.824,2.44,2.45,0.646,1.26
AGAATGAGTTTACCAAAGATCAGGGAAACGCTTG,-0.401,-0.237,0.734,-0.0652,-0.566,0.296,0.241,-0.198,-0.325,0.347,-0.757,-0.0513,0.236,3,0.272,-0.103,-0.687,1.78
CCTACTGGGCCATTCAGAGGTAATTGATCATATG,3.91,3.26,-0.325,-0.711,-0.319,-0.537,-0.389,-0.179,-0.252,0.178,-0.0878,0.0655,0.162,-0.042,-0.244,0.3,-0.433,-0.114
CGAACTAGGTCATTGACAGGACAGTCAATAGTAA,7.74,8.19,3.76,2.34,1.94,1.66,0.135,2.34,0.378,3.51,2.6,4.51,4.14,2.45,2.29,2.83,0.652,1.07
CTACCAAGGTGAACAAGGTCGCTGATTACTATTC,2.41,2.81,0.217,0.423,0.663,1.7,0.349,1.89,-0.144,2.17,2.04,1.88,1.55,0.77,1.8,3.28,1.81,1.27
ATCGAAAGGTCGACGAGGTGTGTATACACCGTTT,0.053,1.53,-0.0457,0.936,1.17,2.67,-0.171,2.91,0.322,3.74,2.54,4.07,3.97,1.18,4.14,2.22,-0.542,0.527
CGAACTAGGTCATTGACTGGACAGTGAATAGTAA,8.06,8.06,5.21,5.65,0.956,0.89,0.0623,1.78,0.262,3.52,2.56,3.72,4.26,2.1,2.58,2.25,0.595,0.943
TCCATTAGTTGAAGGGCAACCGACGAGTCCGTTT,2.37,0.637,0.0905,0.783,1.13,1.16,0.683,0.989,0.466,1.86,1.47,0.679,0.586,1.9,1.05,0.553,0.351,1.57
GCCACTGGGGCAAAGCAGGTTACCATAAGGTTGG,5.67,5.29,0.444,-0.613,0.322,0.224,-0.707,1.06,-0.774,1.01,1.08,0.357,0.651,-0.861,0.287,2.79,-0.169,-0.617
ACATACAGGTGATGAAGGTAACTCAGGCTATCAT,1.27,1.16,1.17,0.566,0.36,0.132,0.441,0.745,0.688,0.588,0.492,0.787,0.615,0.27,0.874,1.16,0.135,0.174
ACTATTAGTTGACTTAGTGCAACCGATACGACGC,0.167,0.382,0.85,0.707,0.732,0.283,0.128,0.123,0.689,0.309,0.207,0.552,0.65,0.565,0.369,0.0819,-0.158,0.241
CCTAGTTTGTCAAGGTCACACACGCTATAGGTAC,1.6,2.96,1.92,1.48,4.48,4.71,5.83,4.57,2.66,4.18,4.5,4.51,4.58,2.88,4.73,4.32,4.77,4.93
CCAGTCAGGTGAAAGGTAACTCAGTCTGGTACGC,3.47,3.78,-0.52,-0.877,1.17,0.577,-0.2,1.58,0.202,1.55,0.929,1.2,0.727,0.124,1.42,1.95,1.04,-0.00335
AGCATGAGGTTACCAAAGATCAGGGAAACGCTTG,0.803,0.996,0.0724,-0.827,0.663,1.38,0.241,2.44,-0.672,2.07,1.04,2.27,1.81,1.12,2.78,2.96,0.893,0.309
CCTTTCGGGTCACGAGGTTATAGCACGACGAGCG,3.85,5.47,3.53,2.42,2.82,4.93,0.795,6.44,0.862,4.99,4.31,6.29,5.8,2.08,7.39,4.52,3.83,2.77

Sequence,PBM binding z-score [1],PBM binding z-score [2],PBM binding z-score [3],PBM binding z-score [4],PBM binding z-score [5],PBM binding z-score [6],PBM binding z-score [7],PBM binding z-score [8],PBM binding z-score [9],PBM binding z-score [10],PBM binding z-score [11],PBM binding z-score [12],PBM binding z-score [13],PBM binding z-score [14],PBM binding z-score [15],PBM binding z-score [16],PBM binding z-score [17],PBM binding z-score [18]
ATCTCTAGCTAACCAAGTTCAGTGAATGCCGAAC,-0.58,-0.0463,0.368,0.475,0.651,1.32,1.49,0.181,0.128,0.746,1.01,0.314,0.399,0.573,0.0234,0.509,0.214,2.29
CCAGACAGGTGGGAAGGTAACTCAGCCTCGATTA,-0.289,-0.383,-0.344,-0.717,0.689,-0.359,0.0826,-0.164,0.496,-0.0117,0.465,-0.192,-0.24,-0.499,-0.186,-0.392,0.393,-0.38
TCTATTAGTTGATTAGGGCAAGCGAAACAGCGGA,1.88,1.33,0.35,0.93,0.455,0.314,0.381,0.428,1.01,0.893,0.589,0.429,0.466,0.689,0.305,0.409,0.23,0.398
CCTCGGAGGACATAAGGTCAGAGCTGTCCGCTTT,0.213,0.303,-1,-1.59,1.72,2.42,-0.0342,3.08,0.792,3.4,3.89,3.93,3.55,0.965,2.31,3.91,2.81,1.01
ATATGTACGTTACATCCGGGTCATTCAGGCTATG,1.16,1.97,2.06,2.28,1.34,3.1,3.05,3.04,0.866,1.56,2.41,1.61,1.24,1.2,2.07,3.14,2.93,2.95
CCCACTGGGCCACGAAAGGTCATTGATTCAGTGA,4.55,6.02,1.73,0.623,3,5.57,1.48,5.51,1.31,4.1,4.6,4.7,4.33,-0.145,4.87,4.11,1.09,2.4
TCTATTAGATGATTAGGGCAACCGAAACAGCGGA,2.02,1.09,0.897,0.561,0.156,0.4,-0.123,0.416,0.326,0.703,0.19,0.609,0.575,1.02,0.432,0.35,-0.055,0.272
CGTCCAAGGTCAAGGTCAGAGAAAGAGACTCGAA,4.02,4.66,0.309,-0.449,3.52,4.81,1.27,5.48,2.01,5.62,4.83,6.78,7.97,3.66,6.72,4.16,3.41,3.04
CCTTACGGGTCACTCCAGGTTATAGTATCGGAGT,2.7,3.52,0.75,0.31,1.56,4.94,0.228,3.64,0.304,3.8,3.16,4.38,4.25,1.55,4.67,5.23,0.63,1.7
TCTGCTAGGTCAGTTGGTCACCTAACGAGCTGCC,2.8,3.77,1.37,0.817,0.461,0.216,-0.932,0.734,-1.21,3.44,2.87,2.97,3.79,0.479,1.15,1.88,0.86,-0.466
CCTTACGGGTCACGAGGTTATACCACGACGAGCG,4.05,5.31,1.4,2.59,3.29,4.71,0.172,6.09,0.951,4.45,3.83,6.22,5.35,1.77,7.21,3.84,1.13,2.24
CCGACTGGGCCAAAGGTCATTGATTCCAATGCTC,3.83,5.72,-0.642,0.24,4.69,5.36,1.79,5.72,0.97,4.52,4.58,5.54,4.4,1.57,5.7,3.21,0.644,2.4
CAAACTAGGTCACAGAGGTCAATGTCCGTGCGTA,8.72,9.05,4.01,2.12,4.75,6.6,10.6,7.36,2.65,5.17,5.68,6.89,7.2,3.06,6.85,4.66,2.96,6.33
AGAACGAGGGCACGCTGAGTTGATAGCCGAGTAG,4.46,4.04,0.489,0.266,0.0307,1.21,-0.287,0.916,-0.217,2.42,1.22,1.94,2.15,1.99,1.39,1.89,0.0635,1.57
TCTAGCAGGCCAGAGGGTCACCCAAGAGGTACGG,0.386,0.974,-0.634,-0.348,0.411,2,-0.502,2.95,0.0468,2.43,2.74,3.04,2.17,-0.135,2.96,1.97,0.143,0.203
